{"source": "PubChem BioAssay AID623868", "about": "(Vanderbilt High Throughput Screening Facility, 2012)", "note": "Among all 2,100 compounds or so, about 760 (36%) were called active.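 How the source made its calls: active means thallium-flux fluorescence traces judged by eye to show enhanced or reduced glutamate response, manual score 1 or -1, so both directions (some results past the limit were not filed as active); inactive means the rest, including fluorescent or raised-baseline compounds.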 The list is a sample of the results."}
{"experiment": "thallium influx changes without GIRK channels – cell-based, HEK-293 rmGlu8, no GIRK, thallium flux, counter-screen for GIRK activator project, confirmation (AID 623868);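 further: extra codes mark interference with 3 for fluorescent and 4 for baseline rise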", "details": "thallium flux fluorescence, at 10 µM, actives lie on both sides, codes: 1 enhancer, -1 blocker, 0 none, thallium stimulus containing EC20 glutamate"}
{"smiles": "O=C(CN1CCCCC1)Nc1cccc(Oc2ccccc2)c1", "manual score": "0 (inactive)"}
{"smiles": "CCCn1nnnc1NC(=O)c1ccc2ccccc2c1", "manual score": "1 (active)"}
{"smiles": "CCCn1c(=O)c2ccccc2n2c(SCC(=O)N3CCc4ccccc4C3)nnc12", "manual score": "-1 (active)"}
{"smiles": "CC(=O)Nc1ccc(NC(=O)CSc2nccn2Cc2ccccc2)cc1", "manual score": "0 (inactive)"}
{"smiles": "CCOc1ccc(C(=O)CN2CCN(S(=O)(=O)c3ccc(Br)cc3)CC2)cc1", "manual score": "0 (inactive)"}
{"smiles": "CCCN(CCC)CCNC(=O)C(NS(=O)(=O)c1ccc2c(c1)CCC(=O)N2)c1ccccc1", "note": "(stereo not given)", "manual score": "0 (inactive)"}
{"smiles": "CCOc1ccc(NC(=O)Nc2cccs2)cc1", "manual score": "0 (inactive)"}
{"smiles": "Cc1ccc(NC(=S)NNc2ncc(C(F)(F)F)cc2Cl)c(C)c1", "manual score": "1 (active)"}
{"smiles": "CCN(C(=O)CSc1nc2ccccc2n1CCc1ccccc1)C1CCS(=O)(=O)C1", "note": "(stereo not given)", "manual score": "0 (inactive)"}
{"smiles": "CCOC(=O)c1sc2ncnc(NCc3ccco3)c2c1C", "manual score": "1 (active)"}
{"smiles": "Cc1cc(C(=O)CSc2n[nH]c(N)n2)c(C)n1-c1cc(F)ccc1F", "manual score": "0 (inactive)"}
{"smiles": "CN(C)CCNC(=O)c1cc2c(s1)-c1ccccc1OC2", "manual score": "0 (inactive)"}
{"smiles": "COc1ccccc1C(=O)NNC(=S)NC(=O)c1ccco1", "manual score": "1 (active)"}
{"smiles": "Cc1ccc(C)c(N=C2CCCN2Cc2ccccc2)c1C#N", "manual score": "-1 (active)"}
{"smiles": "CCCn1c(=N)c(C(=O)NCc2ccc3c(c2)OCO3)cc2c(=O)n3cccc(C)c3nc21", "manual score": "0 (inactive)"}
{"smiles": "O=C(Nc1nnc(-c2cccs2)o1)c1cccc(Oc2ccccc2)c1", "manual score": "1 (active)"}
{"smiles": "CCOC(=O)C(CCCCOc1cccc(CC)c1)C(=O)OCC", "manual score": "0 (inactive)"}
{"smiles": "COc1ccc(C(C)n2c(C)c3c(C)nnc(C)c3c2C)cc1", "note": "(stereo not given)", "manual score": "0 (inactive)"}
{"smiles": "Cc1cccc(/C=C/C(=O)c2cc(Br)ccc(=O)c2O)c1", "manual score": "1 (active)"}
{"smiles": "CCc1ccc(/C=C/C(=O)C2C(=O)c3ccccc3C2=O)cc1", "manual score": "1 (active)"}
{"smiles": "Cc1cc2c(cc1C)NC(c1c(C)n(C)n(-c3ccccc3)c1=O)C1=C(CC(C)(C)CC1=O)N2", "note": "(stereo not given)", "manual score": "3 (inactive)"}
{"smiles": "CCOC(=O)CSc1cc(CSc2ccccc2)nc(-c2ccccc2)n1", "manual score": "0 (inactive)"}
{"smiles": "O=C(NC(=S)Nc1ccc(Oc2ccc(Cl)cc2)cc1)c1ccccc1", "manual score": "0 (inactive)"}
{"smiles": "CN(C(=S)NC(=O)c1ccccc1Br)C1CCCCC1", "manual score": "1 (active)"}
{"smiles": "COC(=O)C(NC(=O)COc1ccccc1)(Nc1nc2c(s1)CCCC2)C(F)(F)F", "note": "(stereo not given)", "manual score": "0 (inactive)"}
{"smiles": "CCOC(=O)C1=NN(C(=O)c2ccc(C)cc2)C(O)(c2ccc(Cl)cc2)C1", "note": "(stereo not given)", "manual score": "1 (active)"}
{"smiles": "Cc1ccc(NC(=S)c2nc3ccccc3[nH]2)c(C)c1", "manual score": "1 (active)"}
{"smiles": "CCn1c(SCc2nc(-c3ccccc3)no2)nc2ccccc21", "manual score": "0 (inactive)"}
{"smiles": "S=C(Nc1ccccc1Cl)Nc1ccc(Cl)cc1Cl", "manual score": "1 (active)"}
{"smiles": "O=[n+]1c2c(n([O-])c3cc(F)c(N4CCCC4)cc31)CCCC2", "manual score": "3 (inactive)"}
{"smiles": "Cc1cc(N2CCC(C)CC2)n2ncc(-c3ccccc3)c2n1", "manual score": "0 (inactive)"}
{"smiles": "CN=C(C)C1=C(O)C(C(=O)OC)C(C)(C)CC1=O", "note": "(stereo not given)", "manual score": "0 (inactive)"}
{"smiles": "CN(C)CCCNC(=O)c1ccc(-c2nc(-c3ccc(Cl)cc3)cs2)cc1", "manual score": "0 (inactive)"}
{"smiles": "CCCN(CCC)CCCOC(=O)c1ccc(Cl)cc1Cl", "manual score": "0 (inactive)"}
{"smiles": "CC(C)C(=O)OCC(=O)Nc1ccc(N=Nc2ccccc2)cc1", "manual score": "0 (inactive)"}
{"smiles": "Cc1ccc(-c2cn(-c3ccccc3)c(SCC(=O)NC3CCS(=O)(=O)C3)n2)cc1C", "note": "(stereo not given)", "manual score": "1 (active)"}
{"smiles": "COC(=O)c1onc(C(=O)c2ccccc2)c1C(=O)OC", "manual score": "-1 (active)"}
{"smiles": "CCNc1nnc(-c2ccc(C)cc2)o1", "manual score": "0 (inactive)"}
{"smiles": "COCCNC(=O)CN1C(=O)CSc2ncccc21", "manual score": "0 (inactive)"}
{"smiles": "O=C(NC(=S)Nc1ccccc1N1CCOCC1)c1ccco1", "manual score": "1 (active)"}
{"smiles": "COc1ccc(-c2c3c(=O)n(C)c(=O)n(C)c3cn2-c2ccccc2)cc1", "manual score": "0 (inactive)"}
{"smiles": "CC(=O)Nc1ccc(C(=O)CSc2nc3ccc(C)cc3[nH]2)cc1", "manual score": "0 (inactive)"}
{"smiles": "CC(=O)c1cccc(NC(=O)CCOc2ccccc2)c1", "manual score": "0 (inactive)"}
{"smiles": "O=C(CNC(=S)NC(=O)c1ccco1)c1ccccc1", "manual score": "1 (active)"}
{"smiles": "Clc1ccc(CSc2ncn(-c3ccccc3)n2)cc1", "manual score": "0 (inactive)"}
{"smiles": "O=C1NC(=S)S/C1=C\\c1ccc(SCc2ccccc2)o1", "manual score": "1 (active)"}
{"smiles": "CCOC(=O)c1c(C)[nH]c(=S)c(C#N)c1-c1ccc(Cl)cc1", "manual score": "0.5 (inactive)"}
{"smiles": "O=S(=O)(Nc1cc(Cl)ccc1N1CCCCC1)c1cccs1", "manual score": "1 (active)"}
{"smiles": "O=C(NC(=S)N1CCN(c2ccc(Cl)cc2[N+](=O)[O-])CC1)c1ccco1", "manual score": "1 (active)"}
{"smiles": "NC(=O)SCC(=O)Nc1ccc(Cl)cc1", "manual score": "0 (inactive)"}
{"smiles": "CC(/C=N/NC(=O)c1c(Br)cnn1C)=C\\c1ccccc1", "manual score": "0 (inactive)"}
{"smiles": "Cc1ccc2nc(-c3ccc(O)cc3)c(Nc3ccc4c(c3)OCCO4)n2c1", "manual score": "-1 (active)"}
{"smiles": "O=C(N/N=C\\c1cc(Br)c(Br)o1)c1cncc(Br)c1", "manual score": "1 (active)"}
{"smiles": "c1ccc2c(N3CCCCCC3)nc(-c3ccncc3)nc2c1", "manual score": "0 (inactive)"}
{"smiles": "CC(C)CCNC(=O)C(C)N(Cc1ccc(F)cc1)C(=O)c1ccc(CN2CCCCC2)o1", "note": "(stereo not given)", "manual score": "0 (inactive)"}
{"smiles": "CCCc1nc2scc(-c3ccccc3)c2c(=O)n1N", "manual score": "0 (inactive)"}
{"smiles": "O=C(Nc1ccccc1C(=O)O)c1ccc(NC(=O)c2ccc(Br)o2)cc1", "manual score": "-1 (active)"}
{"smiles": "O=C(c1cccc(F)c1)N1CCN(Cc2ccco2)CC1", "manual score": "0 (inactive)"}
{"smiles": "NS(=O)(=O)c1ccc(CCNC2CC(=O)N(Cc3ccccc3)C2=O)cc1", "note": "(stereo not given)", "manual score": "0 (inactive)"}
{"smiles": "Cc1cc(=S)[nH]c2c(C)cccc12", "manual score": "1 (active)"}
{"smiles": "Cc1ccc(S(=O)(=O)c2c(C)cc(C)nc2Cl)c(C)c1", "manual score": "0 (inactive)"}
{"smiles": "CCCC(=O)NC(c1cccs1)c1cc([N+](=O)[O-])c2cccnc2c1O", "note": "(stereo not given)", "manual score": "0 (inactive)"}
{"smiles": "COc1ccc2nc(/N=C/c3c(C)[nH]n(-c4ccc(C)cc4)c3=O)sc2c1", "manual score": "1 (active)"}
{"smiles": "O=C1CCC(/C=C/c2ccccc2)=NN1Cc1ccc(Cl)c(Cl)c1", "manual score": "0 (inactive)"}
{"smiles": "CC1(C)CC(=S)Nc2ccccc2S1", "manual score": "1 (active)"}
{"smiles": "CCC1(C)Cc2c(sc3c2c(=O)n(C)c2nnc(SCc4ccc5c(c4)OCO5)n32)CO1", "note": "(stereo not given)", "manual score": "0 (inactive)"}
{"smiles": "CCCCN(C)S(=O)(=O)c1ccc(C(=O)Nc2nnc(-c3cccs3)o2)cc1", "manual score": "1 (active)"}
{"smiles": "Cc1ccccc1NC(=S)NNC(=O)c1csc2c1CCC(C)C2", "note": "(stereo not given)", "manual score": "1 (active)"}
{"smiles": "O=C(NCCSc1c[nH]c2ccccc12)c1ccco1", "manual score": "0 (inactive)"}
{"smiles": "CCCCNc1c2c3c(cccc3n(C)c1=O)C(=O)c1ccccc1-2", "manual score": "3 (inactive)"}
